In PubChem BioAssay (Tox21) one finds Potency data, which are given here for twelve compounds.

Activity calls are given as the source filed them. Unless noted, calls follow the shape of the dose curve; as a rule, active = well fitted curve in the direction sought with a large enough effect in the repeat runs; inconclusive = weak or mixed curves; inactive = no such curve, though single readings can be large; an effect the other way counts as inactive or inconclusive.

Experiment [1] has as its target Peroxisome proliferator-activated receptor gamma (Homo sapiens) (UniProt P37231). The experiment in a line: qHTS assay to identify small molecule antagonists of the peroxisome proliferator-activated receptor gamma (PPARg) signaling pathway (AID 743191; calls by dose curve; also: nearly all actives have a fitted effect of over 30% in size). The procedure, abridged:
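Beta-lactamase reporter under UAS control in HEK293H PPARg-bla cells; compound treatment 17 h at 37C. Read-out: fluorescence intensity after 1 h room-temperature incubation with LiveBLAzer B/G FRET substrate.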
For orientation: Quantitative high-throughput screening tests each substance at several concentrations.

The nature of experiment [2]: qHTS assay to identify small molecule antagonists of the peroxisome proliferator-activated receptor gamma (PPARg) signaling pathway - cell viability counter screen (AID 743194). Also: nearly all actives have a fitted effect of over 55% in size. Also: potency is read from the fitted curve at half-maximal effect. The following applies: Potency: co-treated with 50 nM rosiglitazone unless noted. In short, it runs like this:
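Viability was measured as CellTiter-Glo luminescence in GeneBLAzer PPARg UAS-bla HEK293H cells. These cells had been exposed 17 h at 37 C to compounds together with rosiglitazone at 50 nM final, with the beta-lactamase readout taken in the same wells.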

The nature of experiment [3]: qHTS assay for small molecule agonists of the antioxidant response element (ARE) signaling pathway - cell viability counter screen (AID 743203; calls by dose curve; also: nearly all actives have a fitted effect of over 55% in size). In short, it runs like this:
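Compounds in DMSO were pinned onto ARE-bla HepG2 cells plated 5 hrs earlier at 2,000 cells/well. Sixteen hours later at 37C/5% CO2, CellTiter-Glo was added and luminescence measured after 30 min at room temperature.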

A short description of experiment [4]: qHTS assay for small molecule activators of the heat shock response signaling pathway - cell viability counter screen (AID 743209). Also: nearly all actives have a fitted effect of over 50% in size. In short, it runs like this: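 Counter screen for cytotoxicity in HeLa HSE-bla reporter cells. Treatment was 5 h at 37 C; viability was detected by luminescent ATP assay (CellTiter-Glo) in the same wells as the beta-lactamase read.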

The nature of experiment [5]: qHTS assay for small molecule activators of the heat shock response signaling pathway (AID 743210; active = well fitted activation curve with a large enough effect in the signal ratio in the repeat runs, with a control signal flat, not every such curve was filed as active; inconclusive = weak or mixed curves; the % refers to the signal ratio;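 also: HeLa cells with beta-lactamase reporter driven by heat shock elements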). In short, it runs like this:
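HeLa HSE-bla cells, overnight plating; cpd in DMSO 5 h, 37 C; LiveBLAzer B/G FRET substrate 2.5 h RT; fluorescence intensity read.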

The nature of experiment [6]: qHTS assay for small molecule agonists of the antioxidant response element (ARE) signaling pathway (AID 743202; active = well fitted activation curve with a large enough effect in the signal ratio in the repeat runs, not every such curve was filed as active; inconclusive = weak or mixed curves, or effect the other way; inactive = no such curve, though single readings can be large or run the other way; the % refers to the signal ratio; also: potency is read from the fitted curve at half-maximal effect). The procedure, abridged: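 Quantitative high-throughput format in HepG2 cells bearing an integrated ARE-beta-lactamase reporter. Compound exposure lasted 16 h at 37 C, and fluorescence was read 2 h after adding LiveBLAzer B/G substrate at room temperature.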

Experiment [7] has as its system thyroid hormone receptor (rat, GH3 cells). In words: qHTS assay to identify small molecule agonists of the thyroid receptor (TR) signaling pathway (AID 743066; calls by dose curve).
Experiment [8] in a line: qHTS assay to identify small molecule antagonists of the estrogen receptor alpha (ER-alpha) signaling pathway - cell viability counter screen (AID 743074; calls by dose curve;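 also: HEK293 cells carrying ER-alpha-UAS-bla reporter stimulated with 17beta-estradiol; nearly all actives have a fitted effect of over 45% in size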).
Experiment [9] has as its target Estrogen receptor (Homo sapiens) (UniProt P03372). In words: qHTS assay to identify small molecule agonists of the estrogen receptor alpha (ER-alpha) signaling pathway (AID 743075; calls by dose curve;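 also: HEK293 GripTite cells with ER-alpha and UAS-driven beta-lactamase reporter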; also: potency is read from the fitted curve at half-maximal effect).
Experiment [10] has the same target. The experiment in a line: qHTS assay to identify small molecule agonists of the estrogen receptor alpha (ER-alpha) signaling pathway using the BG1 cell line (AID 743079). Also: nearly all actives have a fitted effect of over 20% in size. The following applies: BG1Luc4E2 cells, ERE-luciferase agonist, 22 h; activation: at 70.3 µM (top of the series).
The nature of experiment [11]: qHTS assay to identify small molecule antagonists of the estrogen receptor alpha (ER-alpha) signaling pathway using the BG1 cell line (AID 743080; calls by dose curve;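 also: BG1 cells stimulated with 17beta-estradiol alongside compound; nearly all actives have a fitted effect of over 25% in size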; also: potency is read from the fitted curve at half-maximal effect). The procedure, abridged: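 BG1-Luc-4E2 cells (endogenous full-length ER-alpha, stable 4×ERE-luciferase) were starved 5 days in phenol-red-free medium with 10% charcoal-stripped FBS, plated 24 h, then given compound plus 17beta-estradiol for 21.5 h at 37 C; ONE-Glo luminescence read after 30 min.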

The nature of experiment [12]: qHTS assay to identify small molecule antagonists of the estrogen receptor alpha (ER-alpha) signaling pathway using the BG1 cell line - cell viability counter screen (AID 743081).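 Also: compound given together with 17beta-estradiol as the ER stimulus; nearly all actives have a fitted effect of over 45% in size.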
Another experiment has as its target Aromatase (Homo sapiens) (UniProt P11511). The experiment in a line: qHTS assay to identify aromatase inhibitors (AID 743083). Also: nearly all actives have a fitted effect of over 55% in size. Also: potency is read from the fitted curve at half-maximal effect.
Experiment [13] in a line: qHTS assay to identify aromatase inhibitors - cell viability counter screen (AID 743084).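 Also: cells stimulated with testosterone during compound exposure; nearly all actives have a fitted effect of over 55% in size.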
Experiment [14] deals with Peroxisome proliferator-activated receptor gamma (Homo sapiens) (UniProt P37231). In words: qHTS assay to identify small molecule agonists of the peroxisome proliferator-activated receptor gamma (PPARg) signaling pathway (AID 743094; active = well fitted activation curve with a large enough effect in the signal ratio in the repeat runs, not every such curve was filed as active; inconclusive = weak or mixed curves, or effect the other way; inactive = no such curve, though single readings can be large or run the other way; the % refers to the signal ratio). In short, it runs like this: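 Following 5 h plating at 37C, PPARg-bla HEK293H cells receive compound or DMSO for 17 h; fluorescence intensity is recorded after LiveBLAzer B/G loading for 1 h at room temperature.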

Experiment [15] deals with Estrogen receptor (Homo sapiens) (UniProt P03372). In words: qHTS assay to identify small molecule antagonists of the estrogen receptor alpha (ER-alpha) signaling pathway (AID 743069; active = well fitted curve in the direction sought with a large enough effect in the signal ratio in the repeat runs, not every such curve was filed as active; inconclusive = weak or mixed curves, or effect the other way; inactive = no such curve, though single readings can be large or run the other way; the % refers to the signal ratio). The procedure, abridged:
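ER-alpha-UAS-bla GripTite HEK293 line; 2% charcoal-stripped FBS overnight; plated, 4 hr 37C/5% CO2; cpd in DMSO + 17beta-estradiol, 18 hr 37C; LiveBLAzer B/G FRET substrate 2 hr RT; fluorescence intensity.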

Experiment [16] deals with Aryl hydrocarbon receptor (Homo sapiens) (UniProt P35869). The experiment in a line: qHTS assay to identify small molecule that activate the aryl hydrocarbon receptor (AhR) signaling pathway (AID 743085). Also: nearly all actives have a fitted effect of over 15% in size. Also: potency is read from the fitted curve at half-maximal effect.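 As to activation: HG2L7.5c1 human HepG2 liver cells with stably integrated DRE-driven firefly reporter.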 In short, it runs like this:
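Luminescence (ONE-Glo) from a dioxin-responsive-element luciferase reporter in HG2L7.5c1 HepG2 cells after 24 hr compound exposure at 37C; viability measured by CellTiter-Fluor fluorescence beforehand.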

Experiment [17] is described as follows: qHTS assay to identify small molecule that activate the aryl hydrocarbon receptor (AhR) signaling pathway - cell viability counter screen (AID 743086). Also: nearly all actives have a fitted effect of over 45% in size. In short, it runs like this: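 Cytotoxicity counter screen: CellTiter-Fluor signal (30 min, 37 C) in 4000 HepG2 cells/well carrying the DRE-luciferase reporter, following 24 h compound exposure at 37 C.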

Experiment [18] can be described thus: qHTS assay to identify small molecule antagonists of the thyroid receptor (TR) signaling pathway (AID 743065). The procedure, abridged:
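Antagonism measured as loss of luciferase signal in GH3 cells stably carrying a TRE-luciferase reporter, co-treated with compound and T3 (1 nM final) for 23.5 h at 37 C. Viability was read in the same well by CellTiter-Fluor.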

Estrogen receptor (Homo sapiens), sequence (P03372 whole entry, looked up): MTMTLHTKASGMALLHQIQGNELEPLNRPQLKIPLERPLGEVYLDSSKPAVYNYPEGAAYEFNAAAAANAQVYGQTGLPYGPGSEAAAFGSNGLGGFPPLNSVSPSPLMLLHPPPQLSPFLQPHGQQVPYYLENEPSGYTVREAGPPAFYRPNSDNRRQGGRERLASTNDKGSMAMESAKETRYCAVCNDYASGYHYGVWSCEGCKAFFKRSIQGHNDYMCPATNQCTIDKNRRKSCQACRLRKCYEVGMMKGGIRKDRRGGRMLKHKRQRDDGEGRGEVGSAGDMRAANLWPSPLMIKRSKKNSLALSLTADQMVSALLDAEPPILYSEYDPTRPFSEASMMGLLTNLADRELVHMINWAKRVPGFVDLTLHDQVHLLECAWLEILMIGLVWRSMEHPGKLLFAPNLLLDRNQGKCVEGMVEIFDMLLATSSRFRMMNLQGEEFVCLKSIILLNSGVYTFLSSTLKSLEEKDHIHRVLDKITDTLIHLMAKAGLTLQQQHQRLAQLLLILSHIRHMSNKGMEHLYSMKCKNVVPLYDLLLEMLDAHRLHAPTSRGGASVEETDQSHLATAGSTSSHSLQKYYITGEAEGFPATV
Aryl hydrocarbon receptor (Homo sapiens), sequence (P35869 whole entry, looked up): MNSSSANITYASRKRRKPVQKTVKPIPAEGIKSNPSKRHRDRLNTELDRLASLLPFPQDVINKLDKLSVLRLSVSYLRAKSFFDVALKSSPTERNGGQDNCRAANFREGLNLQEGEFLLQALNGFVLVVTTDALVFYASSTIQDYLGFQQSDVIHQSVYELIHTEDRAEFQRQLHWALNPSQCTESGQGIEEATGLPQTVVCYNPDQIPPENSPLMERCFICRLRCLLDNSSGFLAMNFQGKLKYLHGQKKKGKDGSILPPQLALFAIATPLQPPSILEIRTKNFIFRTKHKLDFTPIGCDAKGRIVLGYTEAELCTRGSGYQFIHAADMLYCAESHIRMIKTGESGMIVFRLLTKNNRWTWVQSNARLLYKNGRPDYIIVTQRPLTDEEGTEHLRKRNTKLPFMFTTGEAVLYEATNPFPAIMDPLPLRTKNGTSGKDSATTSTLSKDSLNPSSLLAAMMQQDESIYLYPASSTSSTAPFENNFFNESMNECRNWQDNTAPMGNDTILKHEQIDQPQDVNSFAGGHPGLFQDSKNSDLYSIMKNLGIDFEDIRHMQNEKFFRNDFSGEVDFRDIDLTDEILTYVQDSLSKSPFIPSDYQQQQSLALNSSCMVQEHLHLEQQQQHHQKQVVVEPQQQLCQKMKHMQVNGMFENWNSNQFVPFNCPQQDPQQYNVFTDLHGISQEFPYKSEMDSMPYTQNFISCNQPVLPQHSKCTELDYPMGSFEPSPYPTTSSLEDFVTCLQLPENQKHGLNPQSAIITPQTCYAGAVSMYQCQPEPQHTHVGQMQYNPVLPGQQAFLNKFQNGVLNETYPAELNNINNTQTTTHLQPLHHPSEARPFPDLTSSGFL
Aromatase (Homo sapiens), sequence (P11511 whole entry, looked up): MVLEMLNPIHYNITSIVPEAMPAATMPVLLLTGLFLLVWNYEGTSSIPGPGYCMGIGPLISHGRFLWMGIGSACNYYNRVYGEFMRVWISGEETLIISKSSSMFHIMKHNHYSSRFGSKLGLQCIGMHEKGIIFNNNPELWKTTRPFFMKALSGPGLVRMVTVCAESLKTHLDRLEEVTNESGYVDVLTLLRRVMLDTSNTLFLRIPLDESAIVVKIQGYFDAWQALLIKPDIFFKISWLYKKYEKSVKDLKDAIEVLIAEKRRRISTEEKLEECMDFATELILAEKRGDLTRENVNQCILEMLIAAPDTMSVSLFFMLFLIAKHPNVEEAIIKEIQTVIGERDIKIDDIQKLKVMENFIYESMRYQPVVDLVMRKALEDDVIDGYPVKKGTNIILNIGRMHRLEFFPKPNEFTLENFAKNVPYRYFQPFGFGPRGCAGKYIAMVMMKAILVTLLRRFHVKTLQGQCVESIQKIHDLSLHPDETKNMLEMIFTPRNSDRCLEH
Peroxisome proliferator-activated receptor gamma (Homo sapiens), sequence (P37231 whole entry, looked up): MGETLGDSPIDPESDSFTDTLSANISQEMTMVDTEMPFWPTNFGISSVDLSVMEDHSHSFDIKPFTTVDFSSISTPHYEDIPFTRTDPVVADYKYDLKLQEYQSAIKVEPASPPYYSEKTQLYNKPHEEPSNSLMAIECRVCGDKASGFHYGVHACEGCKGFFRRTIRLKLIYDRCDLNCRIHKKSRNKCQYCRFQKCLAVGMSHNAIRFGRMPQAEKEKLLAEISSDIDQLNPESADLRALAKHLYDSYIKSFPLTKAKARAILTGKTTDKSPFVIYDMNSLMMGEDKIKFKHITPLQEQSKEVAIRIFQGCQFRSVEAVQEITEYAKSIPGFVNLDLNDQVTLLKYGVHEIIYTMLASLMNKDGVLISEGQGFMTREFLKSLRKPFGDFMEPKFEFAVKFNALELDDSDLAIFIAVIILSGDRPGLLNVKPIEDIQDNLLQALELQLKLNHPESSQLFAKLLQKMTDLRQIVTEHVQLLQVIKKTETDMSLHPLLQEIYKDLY

For `C[C@@H]1CC2=CC(=O)CC[C@@H]2[C@H]2CC[C@@]3(C)[C@@H](CC[C@]3(C)O)[C@@H]21`, the Potency entry in experiment [1], in experiment [2], in experiment [3], in experiment [4] and in experiment [5] was “inactive” in each case.
As for `CC(Cc1ccccc1)N(C)Cc1ccco1` (centres undefined), the Potency entry in experiment [2], in experiment [6], in experiment [3] and in [4] was “inactive” in each case.
As to `COP(=S)(OC)Oc1nc(Cl)c(Cl)cc1Cl`, the Potency entry in [7], in [8], in experiment [9], in experiment [10], in [11] and in [12] was “inactive” throughout. Besides, the Potency result (with Aromatase (Homo sapiens); in experiment [13]; in experiment [14]; in experiment [6]; in experiment [4]) was “inactive” throughout.
Consider `C#CCO`, for which the Potency result in [15], in experiment [8], in experiment [9], in experiment [10], in experiment [11] and in experiment [12] was “inactive” throughout. The Potency result (in the experiment with Aromatase (Homo sapiens); in experiment [13]; in experiment [16]; in [17]; in experiment [2]; in [6]) was “inactive” in each case. In addition, the Potency entry in [3] and in [4] was “inactive” each time.
For `Nc1ccc(Cl)cc1C(=O)c1ccccc1F`, the Potency entry in experiment [4] was “inactive”.
In the case of `Cc1ccc2cc3c(ccc4ccccc43)c3c2c1CC3`, the Potency entry in [15], in [8], in experiment [12], in experiment [13], in [17] and in experiment [2] was “inactive” each time. Besides, the Potency result in [3] and in experiment [4] was “inactive” each time. The Potency in [9] was 6.18 µM [activator] (active); in [11], 0.546 µM (active); in [16], 0.487 µM (active); in experiment [6], 1.22 µM (active).
As to `Cc1c([N+](=O)[O-])cc2c(c1[N+](=O)[O-])C(C)(C)CC2(C)C`, the Potency entry in experiment [7], in [8], in [12], in experiment [13], in experiment [16] and in experiment [17] was “inactive” throughout. The Potency entry in [14], in [2], in [3] and in experiment [4] was “inactive” each time. Moreover, the Potency is 21.9 µM [inconclusive] (active) in experiment [9], 15.4 µM (active) in experiment [11] and 27.3 µM (active) in the experiment with Aromatase (Homo sapiens).
Consider `C[C@]12CC[C@H]3[C@@H](CCC4=CC(=O)CC[C@@H]43)[C@@H]1CC[C@@H]2OC(=O)CCc1ccco1`, for which, in experiment [2], the Potency is 29.8 µM [setting not given] (active).
Take `O=[N+]([O-])[O-].[Tl+]`: the Potency entry in [8], in experiment [12], in [13], in [16], in experiment [17] and in experiment [2] was “inactive” each time. In addition, the Potency entry in experiment [4] was “inactive”. Besides, the Potency with Aromatase (Homo sapiens) was 69.1 µM (active).
For the compound `FC(F)C(F)(F)OCC(Cn1cncn1)c1ccc(Cl)cc1Cl` (centres undefined), the Potency was 60.8 µM (active) in experiment [18], 7.65 µM (active) in the experiment with Aromatase (Homo sapiens) and 6.82 µM (active) in experiment [16]. Besides, the Potency result in [12], in experiment [2], in experiment [3] and in experiment [5] was “inactive” in each case.
Turning to `CCO/N=C(\CC)C1=C(O)CC(c2c(C)cc(C)cc2C)CC1=O` (centres undefined), the Potency result (in [7]; in experiment [8]; in experiment [9]; in [10]; in experiment [11]; with Aromatase (Homo sapiens)) was “inactive” in each case. The Potency entry in experiment [13], in experiment [16], in [17], in experiment [3] and in experiment [5] was “inactive” each time.
On to `CC(C)N(C(=O)SC/C(Cl)=C/Cl)C(C)C`, for which the Potency entry in [7], in experiment [15], in [10], in experiment [11], in [12] and in [13] was “inactive” throughout. In addition, the Potency entry in [16], in experiment [17], in [14], in [6], in experiment [3] and in experiment [5] was “inactive” each time.
